Assay outcomes (PubChem)
Shown are actives, neighbours in structure and some others; about 1.5% of the full set was active somewhere.
LANA DNA inh: inhibitors of KSHV LANA C-terminal domain DNA binding; MBP-C-LANA/FAM-LBS DNA binding, fluorescence polarization; inhibition, % at 9 µM; actives 0.078% (n = 340,000);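 active = highest replicate inhibition at or above 60% at 9 µM, even if other replicates fall short; inactive = all replicates below 60% inhibition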;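 note: 0% = neutral control wells and 100% = 4 µM acridine orange control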
Keap1-Nrf2 PPI: inhibitors of human Keap1-Nrf2 protein-protein interaction; Q14145; Keap1 Kelch-Nrf2 peptide fluorescence polarization, 1536-well; inhibition, % at 9.4 µM; actives 0.15% (n = 340,000); in the data active = inhibition above about 12%;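 note: human Keap1 Kelch domain with fluorescein labeled Nrf2 9mer peptide probe; 0% = neutral control wells and 100% = peptide positive control; higher means more block of Keap1 binding to Nrf2 peptide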
Target sequence (Q14145 whole entry, looked up, the tested form may be a part): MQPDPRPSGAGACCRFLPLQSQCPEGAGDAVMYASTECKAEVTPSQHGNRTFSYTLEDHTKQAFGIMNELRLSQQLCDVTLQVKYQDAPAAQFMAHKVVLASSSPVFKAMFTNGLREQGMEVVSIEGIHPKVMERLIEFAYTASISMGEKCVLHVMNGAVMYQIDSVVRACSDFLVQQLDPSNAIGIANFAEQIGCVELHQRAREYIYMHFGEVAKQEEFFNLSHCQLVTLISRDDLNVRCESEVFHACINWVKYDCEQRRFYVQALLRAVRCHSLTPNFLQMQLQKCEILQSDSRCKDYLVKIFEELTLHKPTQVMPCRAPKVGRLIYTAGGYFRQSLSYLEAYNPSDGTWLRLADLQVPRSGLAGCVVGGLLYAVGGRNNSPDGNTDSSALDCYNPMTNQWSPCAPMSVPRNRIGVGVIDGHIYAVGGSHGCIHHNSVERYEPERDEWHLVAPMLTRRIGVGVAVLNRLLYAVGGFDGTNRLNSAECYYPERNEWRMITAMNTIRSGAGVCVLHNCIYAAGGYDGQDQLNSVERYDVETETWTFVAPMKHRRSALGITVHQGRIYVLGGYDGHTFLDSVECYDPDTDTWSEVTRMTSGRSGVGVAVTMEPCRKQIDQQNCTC
eLon inh: inhibitors of E. coli Lon protease; inhibition, % at 7.94 µM; purified E. coli Lon protease, fluorescence polarization; P0A9M0; actives 0.42% (n = 360,000); AID 602123; in the data active = inhibition above about 13%, passing the limit was not always enough;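 note: 0% = enzyme with probe and DMSO and 100% = no enzyme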
GLD-1 RNA inh: GLD-1-TGE RNA interaction inhibition (C. elegans); Q17339; purified GLD-1 + fluorescein TGE RNA, fluorescence polarization; inhibition, % at 5.96 µM; actives 0.44% (n = 320,000); AID 2280;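 active = percent inhibition above a per-plate cutoff, the plate mean of test compounds plus 3 SD, cut at about 30% in these data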;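 note: 0% = DMSO wells with GLD-1 and probe and 100% = wells lacking GLD-1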
LANA-H2B inh: blocks KSHV LANA binding to histone H2A/H2B. cell-free LANA-H2A/H2B peptide, fluorescence polarization. actives 0.6% (n = 320,000). inhibition, % (concentration not given with the values). AID 2629; in the data active = inhibition mostly above about 10%, no sharp cut-off; inactive = mostly below about 6.7%
EBV gp42 block: blocks Epstein-Barr virus glycoprotein 42 binding | Fluorescence polarization binding assay, mP read-out | inhibition, % (tested at 21.74 µM) | actives 0.42% (n = 220,000); in the data active = inhibition above about 50%
The depositor's hits bear a star; x = no result shown; + = active, no number.

SMILES	LANA DNA inh	Keap1-Nrf2 PPI	eLon inh	GLD-1 RNA inh	LANA-H2B inh	EBV gp42 block
CCOc1ccc(C2CC(c3ccccc3C)n3nc(N)nc3N2)cc1 (stereo unspecified)	2	2	0	6	33*	-10
COC(=O)c1ccccc1COc1cccn2c(N(C)Cc3cccs3)c(C)nc12	x	x	-8	x	x	x
CCC(CC)C(=O)N=C1SC2CS(=O)(=O)CC2N1CCc1ccc(OC)c(OC)c1 (stereo unspecified)	1	1	4	19	-1	-10
CC(C)(C)NC(=O)c1sccc1C(=O)O	0	-3	-2	-6	-4	100*
CCN(CC)c1ccc(C2=NNC(=O)CC2C)cc1[N+](=O)[O-] (stereo unspecified)	0	1	3	3	20*	3
O=C(OC1CC2CC1[C@H]1CCCCN1C2=O)N1CCN(C(=O)c2ccccc2)CC1 (stereo partly specified)	x	x	-1	x	x	x
CCOC(=O)c1ccc2nc(C)c(CCC(C)=O)c(Cl)c2c1	0	-6	20*	5	0	-11
COc1ccc(-c2cc(C(=O)N3CC4(C)CC3CC(C)(C)C4)no2)cc1 (stereo unspecified)	1	3	-1	-3	-10	-14
Cc1cc(O)cc2c1C(=O)/C(=C/c1ccco1)O2	17	-8	-26	50*	4	x
COc1cc2c3nnc(-c4ccccc4)c-3cn(Cc3ccccc3F)c2cc1OC	x	x	x	-1	-11	-151
O=C(NC(Cc1ccccc1)C(=O)Oc1ccc2c(C(F)(F)F)cc(=O)oc2c1)OCc1ccccc1 (stereo unspecified)	15	5	74*	65*	175*	7
Cc1cc(C)cc(NS(=O)(=O)c2ccc3c(c2)C(C)(C)C(=O)N3C)c1	-1	2	3	10	11*	x
CC(=O)Oc1ccc2c(c1)O/C(=C\c1ccncc1)C2=O	37	2	79*	93*	3	77*
Cc1ccc(C2(c3ccccc3)NC(=O)N(CC(=O)N(C)C3CCS(=O)(=O)C3)C2=O)cc1C (stereo unspecified)	-1	5	-8	4	16*	x
CCc1nc2c(OCc3cc(Cl)cc(Cl)c3)cccn2c1N(C=O)Cc1ccccc1	x	x	1	x	x	x
Cc1ccccc1NC(=O)CN1C(=O)COc2ccc(S(=O)(=O)N3CCCC3)cc21	0	-1	0	4	14*	x
Cc1ccc(C)c(NC(=O)CSc2cccc3cccnc23)c1	2	-3	-1	6	17*	x
O=C(Nc1ccc([N+](=O)[O-])cc1)C(c1ccccc1)c1ccccc1	x	x	9	x	x	x
CSc1sc(C(=O)O)c(C)c1C(C)=O	1	-4	5	-2	1	-17
CC(=O)c1ccc(S(=O)(=O)N(C)CCCC(=O)N(C)Cc2c(F)cccc2Cl)cc1	-1	-7	-10	3	58*	x
CC(Oc1ccc(Cl)cc1)c1ccnn1S(=O)(=O)c1ccc(Cl)cc1 (stereo unspecified)	0	-1	7	-2	-3	-23
CC1(C)CC(=O)C=C(NNC(=O)c2cccnc2)C1	x	x	31	81*	2	0
CSc1nnc(N2C(=O)C(O)=C(C(=O)c3ccco3)C2c2ccccc2F)s1 (stereo unspecified)	4	0	-1	86*	4	x
Cc1c(C(=O)O)cccc1-c1ccc(/C=C2/NC(=O)N(c3ccccc3)C2=O)o1	1	-5	5	1	0	-15
CCOC(=O)C1=C(C)C/C(=N\NC(=O)c2ccccc2O)CC1	2	-4	3	-3	17*	-5
SMILES	LANA DNA inh	Keap1-Nrf2 PPI	eLon inh	GLD-1 RNA inh	LANA-H2B inh	EBV gp42 block
Cc1cc(C(=O)NC2CCCc3c2cnn3-c2ccccc2F)nc(C)n1 (stereo unspecified)	-1	3	-7	-3	-2	x
O=C(CN1CCN(c2ccccn2)CC1)Nc1cccc(S(=O)(=O)N2CCOCC2)c1	0	-3	-4	-1	26*	-21
CC(=O)N(NC(N)=O)C(C)CC(=O)C1C(C)C=CCC1(C)C (stereo unspecified)	2	2	10	-3	0	-8
CN1C(=O)c2cccc3c(S(=O)(=O)N(C)C)ccc1c23	-1	0	0	4	-7	x
O=C(NC1CCCCC1)N1CCN(S(=O)(=O)c2ccc(F)cc2)CC1	0	-2	-8	8	17*	-8
COc1ccc(/C=C/C(=O)c2ccc3c(c2)OCO3)c(OC)c1	1	3	-5	-1	-1	-11
Cc1cccc(-c2nc3c(c(SCC(=O)N4CCOCC4)n2)Cc2c(CO)cnc(C)c2O3)c1	-1	-4	4	8	18*	x
COc1ccc(OC)c(-c2oc3ccccc3c(=O)c2O)c1	0	1	-8	4	3.4*	2
COc1cc(OC)c(N(C)S(=O)(=O)c2cccc(C(=O)NC3=NCCS3)c2)cc1Cl	-1	1	1	5	0	-7
Cc1ccc(CNS(=O)(=O)c2ccc([N+](=O)[O-])cc2)cc1	0	-2	-1	1	-2	x
CCC(C)(C)n1nnnc1C(C(C)C)N(Cc1cccnc1)Cc1ccco1 (stereo unspecified)	-1	3	-6	2	-4	0
COc1ccccc1NC(=O)c1ccc(NC(=O)COC(=O)C2CCCO2)cc1 (stereo unspecified)	4	0	-5	x	x	1
O=C(CN1C(=O)c2ccccc2C1=O)Nc1cc(C(=O)O)cc(C(=O)O)c1	-1	-7	7	64*	4	x
O=C(NC1CCC1)C1CCC(=O)N(Cc2cccc(F)c2)C1 (stereo unspecified)	0	2	5	x	38*	x
CN(CC(=O)NC1CC(C)(C)NC(C)(C)C1)S(=O)(=O)c1cc(Cl)ccc1Cl	1	-3	-17	8	2	-18
CCC(CC)C1C(C#N)=C(N)Oc2cc(C)oc(=O)c21 (stereo unspecified)	-2	-1	-4	4	-1	-8
CC(C)(C)c1ccc(C2=CC(c3ccccc3F)n3ncnc3N2)cc1 (stereo unspecified)	2	6	6	10	-1	x
CC(=O)Nc1ccc(N2CCc3c(C)c(C#N)c4nc5ccccc5n4c32)cc1	x	x	x	11	7	59*
Cc1ccc(N(CC(N)=O)C2SC(=O)NC2=O)cc1 (stereo unspecified)	1	-2	7	4	22*	4
NC(=O)C1CCN(C(=S)NC2CC3C=CC2C3)CC1 (stereo unspecified)	-3	0	7	2	0	-4
Cc1ccc(NC(=O)c2sc3nc4c(c(-c5ccco5)c3c2N)CCC4)cc1	-1	-5	-17	64*	1	9
COc1ccc(C2CC(c3cccc(OC)c3)n3nc(N)nc3N2)cc1 (stereo unspecified)	0	-4	-3	-6	2	-6
Cc1ccc(S(=O)(=O)N2CCN(C(=O)n3ccnc3)CC2)cc1	1	-1	-12	4	31*	x
CC1CCCC(NC(=O)c2cccc(S(=O)(=O)NCc3ccccc3)c2)C1C (stereo unspecified)	0	2	-1	9	2	x
